aSyn UTR act: Activators via SNCA 5'UTR binding, MLPCN; alpha-synuclein 5'UTR reporter, activators screen; activity score, % (tested at 7.5 µM), hits read low; 300,000 compounds, 7.1% hits; in the data active = activity score below about -60%
Starred values were filed as active, the others as inactive. The list is a sample of the results.

SMILES | aSyn UTR act
O=C(NC(=O)c1ccc(F)cc1F)Nc1ccc(Cl)cc1 | -159*
NS(=O)(=O)c1cc(C(=O)Nc2ccc3c(c2)CCC3)ccc1Cl | -153*
CCOc1ccc2cc(/C=C/C(=O)c3ccco3)c(Cl)nc2c1 | -172*
Cc1noc(C)c1COC(=O)c1ccc(-c2nc3ccccc3s2)s1 | -206*
CCOC(=O)C1CCCCN1C(=O)CCc1c(C)nc2cc(-c3ccccc3)nn2c1C (stereo not drawn) | 76
Cc1ccc(NC(=O)c2oc3ccccc3c2NC(=O)C2CCCO2)cc1C (stereo not drawn) | -169*
Cc1ccc(C(=O)N/N=C/c2cn(Cc3ccccc3)c3ccccc23)cn1 | 64
CC#CC(=O)N1CCCC(Cc2cccc(OC)c2)(C(=O)OCC)C1 (stereo not drawn) | -106*
O=C(Nc1ccccc1O)c1ccccc1O | -133*
O=C1c2ccccc2C(=O)c2c1oc(C(F)(F)F)c2C(=O)c1ccccc1 | 101
Cc1ccccc1-c1nnc(CN2CCC(C)CC2)o1 | -77*
Fc1ccc(NC(=S)Nc2cccc3ccccc23)cc1 | -84*
Cc1ccc(N(CC(=O)Nc2ccc3c(c2)OCCO3)S(C)(=O)=O)cc1 | -99*
O=[N+]([O-])c1cccc(-c2csc(Nc3ccccc3)n2)c1 | -299*
COc1ccc(N=Nc2[nH]c3ccc(C)cc3c2O)cc1 | -125*
CC[C@H]1OC(=O)C[C@@H](O)[C@H](C)[C@@H](O[C@@H]2O[C@H](C)C[C@H](N(C)C)[C@H]2O)[C@@H](CC=O)C[C@@H](C)C(=O)C=C[C@]2(C)O[C@H]2[C@@H]1C | -147*
CCCCC(=O)NC(c1ccccc1Cl)c1ccc2cccnc2c1O (stereo not drawn) | 83
Clc1ccc2c(c1)[C@H]1OCC[C@H]1[C@@H](c1ccco1)N2 | -168*
O=C(Nc1nnc(SCc2ccc(F)cc2)s1)c1ccccn1 | 63
COC(=O)C(C)N1C(=O)S/C(=C/c2cc(C)n(-c3ccccn3)c2C)C1=O (stereo not drawn) | -83*
COc1ccc(-c2noc(CN(C)Cc3ccccc3)n2)c(OC)c1OC | -68*
COc1ccc(OCc2cccc(C(=O)O)c2)cc1 | 128
CC1(C)CC(=O)C=C(c2ccc3[nH]ccc3c2)C1 | -65*
CCCCCc1nc2c(=O)[nH]c3ccccc3c2o1 | -78*
Cc1ccc(C)c(NC(=O)c2cc3ccccn3n2)c1 | -196*
SMILES | aSyn UTR act
CC1Cc2ccccc2N1C(=O)Cc1cccs1 (stereo not drawn) | 38
Cc1ccc(C(=O)c2cc([N+](=O)[O-])ccc2N2CCOCC2)c(C)c1 | 98
CN(C)c1ccc(NC(=O)Nc2csc3ccccc23)cc1 | -141*
O=C(Nc1ccc(Br)cc1)C1OCCc2ccccc21 (stereo not drawn) | -84*
COc1ccc(OCc2cc(C(=O)O)c(C)o2)cc1 | -93*
CC1CCCC(C)N1C(=O)c1cc(-c2ccc(Cl)c(Cl)c2)on1 (stereo not drawn) | -173*
CCOC(=O)C1(Cc2cccc(OC)c2)CCCN(C(=O)c2cc(C)oc2C)C1 (stereo not drawn) | -71*
O=Cc1cc(N=Nc2ccccc2Cl)ccc1O | -111*
O=C(Nc1ccc(NC(=O)c2ccccc2Br)cc1)c1ccccc1 | -84*
COC(=O)c1ccc(/C(O)=C(\C#N)c2nc3ccccc3s2)cc1 | -150*
Cc1ccccc1C(=O)O/N=C/c1c(N2CCOCC2)n(C)c2ccccc12 | 87
Cc1ccccc1NC(=O)N1CCCC(c2nc(-c3ccc(C(C)C)cc3)no2)C1 (stereo not drawn) | -205*
O=C(NC1=NCCS1)C12CC3CC(C1)CC(C(=O)NC1=NCCS1)(C3)C2 | -71*
CN(N=Nc1cccc([N+](=O)[O-])c1)c1cccc([N+](=O)[O-])c1 | -82*
CCN(CC)CCNC(=O)c1nn(-c2ccc(C)cc2)c(=O)c2c1c1ccccc1n2C | -64*
CCN(CC)C(=O)c1cc(-c2ccccc2OC)on1 | -125*
Cc1c(NC(=O)c2ccc3nsnc3c2)cccc1[N+](=O)[O-] | -68*
CN(CC1COc2ccccc2O1)C(=O)c1ccc(N(C)C)cc1 (stereo not drawn) | -62*
O=C(N/N=C/c1cccnc1)c1ccc(NC(=O)C(c2ccccc2)c2ccccc2)cc1 | 111
CCC(=O)c1ccc(N2CCCCC2)c(F)c1 | -68*
Cc1ccc(NC(=O)c2ccc3snnc3c2)cc1C | -165*
O=C(Cc1ccccc1)Nc1cc2c(cc1Cl)OCCCO2 | -147*
Cc1ccc2oc(C(=O)N(C)Cc3ccon3)c(C)c2c1 | -153*
O=C(Nc1ccc2c(c1)OCO2)c1ccc2nc[nH]c2c1 | -112*
O=C(Nc1ccc(N2CCOCC2)cc1)c1ccc([N+](=O)[O-])o1 | -103*
SMILES | aSyn UTR act
CCOC(=O)/C=C/c1cnn(-c2ccccc2)c1 | -113*
Cc1cccc(NC(=O)c2ccccc2O)c1C | -174*
CC(C)NC(=O)c1cc(-c2ccc(Br)cc2)on1 | -124*
CCOc1ccc(C(=O)c2cccs2)cc1 | -182*
COc1cc(OC)cc(C(=O)Nc2ccc(C(=O)c3ccncc3)cc2)c1 | -72*
Cc1ccc(NC(=O)ON=C2CCCC2)cc1 | -205*
O=C(NC1=NCCS1)c1sc2ccccc2c1Cl | -166*
CC1CCC(NC(=O)c2cc3c(s2)CCCC3)CC1 (stereo not drawn) | -116*
COc1cccc(Cn2c(=O)oc3ccccc32)c1 | -77*
c1ccc(-c2noc(-c3ccc4ccccc4c3)n2)nc1 | 113
NC(=O)c1ccccc1NC(=O)COc1ccc(Cl)cc1 | -101*
COc1cc(NC(=O)c2ccc3snnc3c2)cc(OC)c1 | -65*
O=C(NCCc1ccc(F)cc1)c1cccs1 | -139*
CCCNC(=O)C(=O)Nc1ccc(N(C)C)cc1 | -126*
O=C(Nc1cc(=O)[nH]c(=O)[nH]1)c1cc(Cl)ccc1Cl | -65*
COc1cccc(NC(=O)C(C)SCc2ccccc2)c1 (stereo not drawn) | -63*
N/C(=N\c1nc2ccccc2o1)NC(=O)c1ccccc1 | -194*
CCc1nnc(NC(=O)c2ncc(Cl)c(Cl)c2Cl)s1 | -62*
O=C(NCc1ccccc1)c1ccc(-c2ccccc2F)o1 | -155*
Cc1cccc2nc(COc3ccc(-c4ccccc4)cc3)cn12 | -121*
S=C(Nc1ccc2c(c1)OCO2)Nc1ccc2c(c1)OCO2 | -107*
COc1ccc(CCNc2ncccc2C#N)cc1OC | -114*
CCN(CC)CCNC(=O)c1ccc2c(=O)n(CCc3ccccc3)c(=O)[nH]c2c1 | -109*
COc1cc(C(=O)/C=C/c2cccnc2)ccc1O | -107*
Fc1ccc(NC(=S)Nc2ccc3nccnc3c2)cc1 | -91*
SMILES | aSyn UTR act
C[n+]1c(/C=C/c2ccc3c(c2)OCO3)ccc2ccccc21 | -150*
CCOc1ccc(NC(=O)c2csc3c2CCCC3)cc1 | -204*
CCOC(=O)c1[nH]c2ccccc2c1NC(=S)Nc1cc(C)ccc1C | -88*
Cc1cccc(-n2ncc3c(NNC(=O)c4ccco4)ncnc32)c1 | -133*
COCc1cc(C)nc(SCC(=O)Nc2ccc3c(c2)OCO3)c1C#N | -70*
COc1ccc(OC)c(Cc2nnc(CCC(=O)N3CCCCC3c3nccs3)o2)c1 (stereo not drawn) | -116*
COc1ccccc1NC(=O)C/C(C)=N/NC(=O)c1ccccn1 | -103*
COc1ccc(NC(=O)c2cc3ccccc3oc2=O)c(OC)c1 | -113*
Cc1cc(NC(=O)CSc2nc3c(C)cccc3cc2C#N)no1 | -209*
Cc1cc(=O)c2cc3nc(-c4cccnc4)oc3c(Br)c2o1 | -67*
Fc1ccc(-c2nnc(Cc3ccc(Cl)cc3)o2)cc1 | -86*
Clc1ccc(OCc2cn3cccnc3n2)c2ncccc12 | -64*
O=c1cc(Cl)[nH]c(=O)n1Cc1ccc(F)cc1 | -87*
O=C(Nc1ccc2oc(-c3ccccc3)nc2c1)c1cccnc1 | -161*
Cc1ccc(NC(=O)C(=O)NC2CCCCC2)cc1 | -149*
CO/N=C/CC(=O)c1cnc(-c2ccc(Cl)cc2)s1 | -79*
Cc1cc(C(=O)Nc2sc(C)c(C)c2C#N)no1 | -170*

Compound activity from PubChem.
